Reference: PubChem BioAssay AID1508600 (Functional Genomics Laboratory (NCATS/FGL), 2020)
About 3,700 (7%) of roughly 53,000 sequences were called active. This excerpt belongs to a sample that is enriched for actives. Unmarked numbers belong to inactive results.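 The calls were made as follows: active = gene knockdowns whose robust z-score for IL-1 alpha signal is at least 2 or at most -2, so actives lie on both sides; inactive = the rest.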

Experiment: Components of the Cytosolic LPS Sensing Pathway: Gene Identification via Genome-wide siRNA Screen;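 also: robust z of the log signal after scaling to non-targeting control siRNA wells of the plate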
Settings: RAW264.7 macrophages, IL-1a HTRF, actives lie on both sides, screened at 100 nM (by protocol), cells primed 5 h with Pam3CSK4 first
Procedure, shortened: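 IL-1a HTRF of supernatants after 24 hour LipidA transfection of Pam3CSK4-primed (5 hours) RAW264.7 cells, 48h post-siRNA transfection (100 nM). Scores: percent of plate negative-control median, then log-based robust z-score.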

Sequence	z-score
GGACUUCUCUGUGAAGAUGTT against Ctsf	-0.129
GGUCAUAGAGACAGACUACTT against Lcn12	-0.378
CCAAGAUGGGUUCAUCUCUTT against Cabp5	2.39 (active)
GGAUUUAAGUGCCCGGUAUTT against Znrf2	1.34
GCUACGUUUACUGACCACATT against Bcat1	1.55
CGGCACCAGUGUUCUAUUGTT against Ddi2	1.91
CGCCACACACCAUCACAUUTT against Scap	-0.0743
GGCUAUUAACAUCUCAGUUTT against Rhbdd1	0.0309
GGAAAGAGCAAACAGUUCCTT against Il1f6	-2.09 (active)
GGUUGUAACUUGUAAGGCATT against Rnf144b	0.123
AGUUCCAGGCGCAGAAACCTT against D8Ertd738e	1.46
GGCCAACCUGGAGAACUUGTT against Atp6v1c2	0.441
GGAAAUAGAUCCUUUUUGATT against 2510039O18Rik	0.861
GUACACUCAAUCACUCUUGTT against Rexo5	0.966
CGCAGAGAAGGUCAUUAAATT against Il1f5	0.519
GGCAAGGUCAAGGACACCATT against Tcp11	-0.77
GGAUCUAAGCCUGUUGUGATT against Zfp647	-0.82
GCUCAAUUUACAAAAGCCCTT against Pik3c2a	-0.961
CGAGUAUUUUGAAAUCCUGTT against Cdcp3	0.406
GCGCAGAAGAGGCUAUUAUTT against Asprv1	-0.125
GCUCAUUCCAGGUAUCUGATT against Fcna	-1.19
GGUUUGAAGUGUUGACAUUTT against Fam126a	-0.474
GCACCCUAAUGUGAUCGCATT against Cdk19	-1.34

Sequence	z-score
GCCAAUGCUUCCAUUACCATT against Abca17	0.141
GUGCAAACGGCAAACAUUCTT against 1700001G17Rik	1.89
GGCGUGCGAUAACACGCAATT against Med18	1.05
GCUUAAGGGAUAACAUAUUTT against Svs2	-0.756
GGAAAAGAGAAGAAGGCACTT against Taf6	0.654
GGACAUUCUCUACCGAAUATT against Acsm1	2.04 (active)
GGCCAGAAAGGCAGCAAAGTT against Msgn1	-1.03
GGAAUGCUUAGUGAAAUUUTT against Ahctf1	0.481
GGCCAAAGCCAGAAUCUCATT against Zfp281	3.07 (active)
GGAGAAGUUUGAAGAGAUGTT against Cct5	-2.24 (active)
CGUGGUUUGUCAAUGAAGGTT against Eprs	0.358
GGUGUCAUGAUGGAGCUGATT against Crygc	0.862
CGGAUUUCAUGGCUCAAGATT against Gfm2	-0.123
GGAGUUGAUAAUAUGGUGGTT against Uck1	0.712
GGCCAUUCAGAAGAUGCAGTT against Snapc2	-0.852
GGUUUUACCGAUGAUGCAUTT against Pcdhb20	-0.624
UUCGCUCUUGGUCCCUUCATT against Olfr1322	1.06
GCUUCAACAUGCUUUGUUUTT against A430010J10Rik	-0.555
GGUUUUUGUGGAAAUGUGGTT against Smpd4	-2.58 (active)
GGUAUUUAUCUGAAUCUGATT against Dennd2c	0.668
GGUAGUUAACACAAAAUUGTT against 4932438H23Rik	0.334
GGAGGAAGUUGAAAAUGAATT against Myom2	0.157
GCCUUGUCUAUAGGACUGUTT against Grm6	-0.00801

Sequence	z-score
GGAACCAAUCAGUUGGUUATT against Taf7	0.395
GGCUAUUUUGCUGUACCUCTT against Gbgt1	0.589
GGAAAUUCUGGCAUAAAUUTT against Cd86	-0.732
GGAAAGGUUUAAUCAUGAATT against Spred1	0.602
GGUCUUGCUGAUCAACAACTT against Adgrb2	2.53 (active)
GGCAUUUGACUUUAUUGCATT against Nit1	3.54 (active)
GCUCUUGAUGUUUAGAGUUTT against Usp17lf	0.345
GGCUCACAAGGAAGAGAUCTT against Cstad	-0.29
GGUGAACGAUGUCAACUUUTT against Dvl1	-0.545
CCAGUGUAGAGCACAAAUCTT against Ahr	2.51 (active)
GGGUUGAUUGACGAAGCCATT against Fga	-1.75
GGAAAACAAGUGGAAAGGGTT against C130071C03Rik	1.54
GGCAGCAGCAAGUUUCUUCTT against Rbm38	-2.31 (active)
GCACUUUCCUUUAUUGUGUTT against Fam117a	-1.41
CCUCAAAUGGCCACACACUTT against Kcnj11	-1.27
GCACAUACAGAGCUCGUCUTT against Zkscan6	-0.471
GGUGGCUGAAGAUGUGACUTT against Ttyh1	-3.46 (active)
GCCACAAUGGGCAGUCUUATT against Kcp	0.0139
GUAUGGAUGUGGAAGCCUCTT against Olfr1417	-0.77
GGCUGAAAAUAUUUUCAGATT against Garnl3	-0.1
GGCUGAAGAUCACCAAGAATT against Neurl1a	-0.869
CCAAACGGAAGUAUCUUAUTT against Tmem128	0.246
